Reference: paper PMC7862700, “An all-to-all approach to the identification of sequence-specific readers for epigenetic DNA modifications on cytosine”

Tests used:
Test in all cases: DAPPL (digital affinity profiling via proximity ligation, sequencing); 10 mM Tris-HCl pH 7.5, 50 mM NaCl, 1 mM DTT, 4% glycerol, room temperature, 30 min; GST-TFs on glutathione beads, 16-mer random dsDNA library, 0.1% formaldehyde crosslink after washing; high values mean tight binding
FEV = target: T1, FEV (Homo sapiens, UniProt Q99581 1-238); settings: protein: recombinant; tags: N-terminal GST; dsDNA, one strand shown
T1 sequence: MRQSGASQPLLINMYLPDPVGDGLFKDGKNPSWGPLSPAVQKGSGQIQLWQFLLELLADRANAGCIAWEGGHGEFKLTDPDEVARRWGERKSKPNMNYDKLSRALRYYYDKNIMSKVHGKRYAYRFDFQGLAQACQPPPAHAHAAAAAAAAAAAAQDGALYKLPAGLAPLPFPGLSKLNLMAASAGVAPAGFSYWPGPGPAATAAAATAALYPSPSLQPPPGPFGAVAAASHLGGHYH
Method in brief: (§1)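 Sequencing on an Illumina NextSeq500 followed washing, crosslinking with 0.1% formaldehyde, proximity ligation (BsaI/T4 ligase, 1 h, 37 °C) and PCR amplification of pools that had been incubated for 30 min at room temperature with 200 nmole of a random double-stranded 16-mer DNA library in Tris/NaCl/DTT/glycerol buffer. Each pool held DNA-barcoded human transcription factors, expressed in yeast as GST fusions and captured on glutathione beads, plus a tag-only sample. Binding signal is a hexamer's read frequency for a factor divided by its frequency in the tag-only sample.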

ETV5 = ETV5 (Homo sapiens, UniProt P41161 1-510); settings: protein: recombinant; tags: N-terminal GST; dsDNA, one strand shown
Method in brief: as §1

HSF1 = HSF1 (Homo sapiens, UniProt Q00613 1-529); settings: protein: recombinant; tags: N-terminal GST; chain copies: 3; dsDNA, one strand shown
Method in brief: as §1

SPIC = target: T2, SPIC (Homo sapiens, UniProt Q8N5J4 1-248); settings: protein: recombinant; tags: N-terminal GST; dsDNA, one strand shown
T2 sequence: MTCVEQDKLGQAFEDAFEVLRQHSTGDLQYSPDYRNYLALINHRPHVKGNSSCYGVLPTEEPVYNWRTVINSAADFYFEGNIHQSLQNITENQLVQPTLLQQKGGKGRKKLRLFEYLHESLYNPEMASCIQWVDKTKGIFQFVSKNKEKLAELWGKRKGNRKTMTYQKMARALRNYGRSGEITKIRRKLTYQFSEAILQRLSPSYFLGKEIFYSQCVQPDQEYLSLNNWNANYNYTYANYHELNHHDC
Method in brief: as §1

ELF4 = ELF4 (Homo sapiens, UniProt Q99607 1-663); settings: protein: recombinant; tags: N-terminal GST; dsDNA, one strand shown
Method in brief: as §1

ELK4 = target: T3, ELK4 (Homo sapiens, UniProt P28324-2 1-405); settings: protein: recombinant; tags: N-terminal GST; dsDNA, one strand shown
T3 sequence: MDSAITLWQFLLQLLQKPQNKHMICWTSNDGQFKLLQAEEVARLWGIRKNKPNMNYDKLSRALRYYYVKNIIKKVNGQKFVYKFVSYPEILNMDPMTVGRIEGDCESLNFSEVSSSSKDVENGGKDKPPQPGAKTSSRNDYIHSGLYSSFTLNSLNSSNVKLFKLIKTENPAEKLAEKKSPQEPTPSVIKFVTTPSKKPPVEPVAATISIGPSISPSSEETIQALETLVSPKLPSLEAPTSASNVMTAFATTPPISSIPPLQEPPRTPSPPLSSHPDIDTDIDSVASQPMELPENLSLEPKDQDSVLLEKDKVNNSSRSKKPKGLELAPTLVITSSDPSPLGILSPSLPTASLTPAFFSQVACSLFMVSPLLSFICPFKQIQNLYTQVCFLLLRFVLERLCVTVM
Method in brief: as §1

ETV2 = target: T4, ETV2 (Homo sapiens, UniProt O00321 1-342); settings: protein: recombinant; tags: N-terminal GST; dsDNA, one strand shown
T4 sequence: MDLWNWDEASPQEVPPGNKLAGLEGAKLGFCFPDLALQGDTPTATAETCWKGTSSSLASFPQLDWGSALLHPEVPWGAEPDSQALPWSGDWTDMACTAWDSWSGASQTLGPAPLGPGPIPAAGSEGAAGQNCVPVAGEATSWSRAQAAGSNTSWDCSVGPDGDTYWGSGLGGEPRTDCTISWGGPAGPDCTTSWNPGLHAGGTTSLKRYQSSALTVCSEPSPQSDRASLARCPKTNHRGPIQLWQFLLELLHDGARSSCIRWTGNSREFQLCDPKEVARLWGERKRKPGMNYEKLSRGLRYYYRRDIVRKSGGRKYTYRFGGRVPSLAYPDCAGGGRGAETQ
Method in brief: as §1

ELF3 = target: T5, ELF3 (Homo sapiens, UniProt P78545 1-371); settings: protein: recombinant; tags: N-terminal GST; dsDNA, one strand shown
T5 sequence: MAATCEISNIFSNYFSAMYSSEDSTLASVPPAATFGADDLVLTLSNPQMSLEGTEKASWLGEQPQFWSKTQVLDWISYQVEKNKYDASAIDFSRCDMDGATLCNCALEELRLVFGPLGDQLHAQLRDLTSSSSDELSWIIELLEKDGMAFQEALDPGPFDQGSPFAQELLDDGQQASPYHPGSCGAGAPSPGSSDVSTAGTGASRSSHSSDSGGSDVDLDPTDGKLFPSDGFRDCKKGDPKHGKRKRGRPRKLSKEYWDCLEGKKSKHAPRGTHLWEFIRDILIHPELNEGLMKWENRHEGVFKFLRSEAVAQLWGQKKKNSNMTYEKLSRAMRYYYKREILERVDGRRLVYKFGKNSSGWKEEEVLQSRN
Method in brief: as §1

CRX = CRX (Homo sapiens, UniProt O43186 1-299); settings: protein: recombinant; tags: N-terminal GST; dsDNA, one strand shown
Method in brief: as §1

ETV1 = ETV1 (Homo sapiens, UniProt P50549 1-477); settings: protein: recombinant; tags: N-terminal GST; dsDNA, one strand shown
Method in brief: as §1

Chain of HSF1 (Q00613 whole entry): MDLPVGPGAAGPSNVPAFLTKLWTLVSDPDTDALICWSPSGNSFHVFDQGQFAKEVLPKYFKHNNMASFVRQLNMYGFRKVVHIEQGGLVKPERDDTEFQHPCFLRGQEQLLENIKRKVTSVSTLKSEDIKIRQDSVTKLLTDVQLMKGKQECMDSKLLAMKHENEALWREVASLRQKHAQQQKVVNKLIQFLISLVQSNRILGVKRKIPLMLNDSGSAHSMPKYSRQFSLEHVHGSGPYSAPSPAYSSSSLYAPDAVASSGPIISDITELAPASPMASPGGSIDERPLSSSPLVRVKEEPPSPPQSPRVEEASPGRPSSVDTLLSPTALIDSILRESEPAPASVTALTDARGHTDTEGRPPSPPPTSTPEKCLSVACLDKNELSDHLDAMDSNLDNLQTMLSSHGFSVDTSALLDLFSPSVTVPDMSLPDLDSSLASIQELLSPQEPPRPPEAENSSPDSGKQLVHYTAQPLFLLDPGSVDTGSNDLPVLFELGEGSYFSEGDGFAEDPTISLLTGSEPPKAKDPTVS
Chain of ELF4 (Q99607 whole entry): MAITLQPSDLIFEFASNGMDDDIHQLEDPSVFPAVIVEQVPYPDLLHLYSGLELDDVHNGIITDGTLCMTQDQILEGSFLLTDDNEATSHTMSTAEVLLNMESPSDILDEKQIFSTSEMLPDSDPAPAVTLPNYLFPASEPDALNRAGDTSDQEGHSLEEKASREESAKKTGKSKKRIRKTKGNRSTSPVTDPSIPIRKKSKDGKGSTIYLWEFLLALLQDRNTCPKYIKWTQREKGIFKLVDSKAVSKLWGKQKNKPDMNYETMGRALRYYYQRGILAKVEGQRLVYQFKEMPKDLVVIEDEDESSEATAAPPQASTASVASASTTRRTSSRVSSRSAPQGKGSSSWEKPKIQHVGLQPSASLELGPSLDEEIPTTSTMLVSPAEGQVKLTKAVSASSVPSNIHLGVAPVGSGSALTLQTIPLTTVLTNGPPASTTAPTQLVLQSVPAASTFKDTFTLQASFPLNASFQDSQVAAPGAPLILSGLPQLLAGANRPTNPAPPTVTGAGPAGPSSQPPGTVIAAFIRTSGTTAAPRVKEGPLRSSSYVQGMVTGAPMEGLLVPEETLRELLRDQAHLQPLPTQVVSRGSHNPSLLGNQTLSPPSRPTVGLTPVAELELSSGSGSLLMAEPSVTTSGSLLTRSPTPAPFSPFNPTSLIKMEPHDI
Chain of ETV1 (P50549 whole entry): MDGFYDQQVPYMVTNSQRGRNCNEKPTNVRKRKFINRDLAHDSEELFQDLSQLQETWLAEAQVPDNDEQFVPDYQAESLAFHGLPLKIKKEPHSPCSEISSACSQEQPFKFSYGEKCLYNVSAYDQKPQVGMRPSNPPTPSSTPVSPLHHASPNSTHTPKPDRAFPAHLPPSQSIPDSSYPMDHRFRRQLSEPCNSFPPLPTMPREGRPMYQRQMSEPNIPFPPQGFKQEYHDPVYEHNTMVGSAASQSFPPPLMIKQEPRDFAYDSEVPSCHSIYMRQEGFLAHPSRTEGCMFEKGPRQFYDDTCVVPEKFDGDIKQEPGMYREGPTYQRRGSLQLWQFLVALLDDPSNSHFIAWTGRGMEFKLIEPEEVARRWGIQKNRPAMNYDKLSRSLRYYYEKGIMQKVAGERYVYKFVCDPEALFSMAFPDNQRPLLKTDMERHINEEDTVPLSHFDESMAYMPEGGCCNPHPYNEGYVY
Chain of ETV5 (P41161 whole entry): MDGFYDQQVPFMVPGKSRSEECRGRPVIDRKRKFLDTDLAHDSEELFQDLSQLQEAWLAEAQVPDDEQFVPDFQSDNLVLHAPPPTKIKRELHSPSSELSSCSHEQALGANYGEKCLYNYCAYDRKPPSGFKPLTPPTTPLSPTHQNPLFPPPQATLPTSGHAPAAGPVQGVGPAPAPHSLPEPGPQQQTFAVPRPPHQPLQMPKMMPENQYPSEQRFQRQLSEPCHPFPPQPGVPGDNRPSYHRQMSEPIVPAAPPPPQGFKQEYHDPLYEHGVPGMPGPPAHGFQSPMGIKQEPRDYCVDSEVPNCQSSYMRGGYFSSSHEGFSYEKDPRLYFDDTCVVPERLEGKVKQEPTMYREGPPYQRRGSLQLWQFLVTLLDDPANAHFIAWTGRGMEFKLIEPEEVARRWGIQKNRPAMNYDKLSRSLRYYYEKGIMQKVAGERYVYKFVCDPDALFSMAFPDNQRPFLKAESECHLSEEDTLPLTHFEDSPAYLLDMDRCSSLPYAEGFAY
Chain of CRX (O43186 whole entry): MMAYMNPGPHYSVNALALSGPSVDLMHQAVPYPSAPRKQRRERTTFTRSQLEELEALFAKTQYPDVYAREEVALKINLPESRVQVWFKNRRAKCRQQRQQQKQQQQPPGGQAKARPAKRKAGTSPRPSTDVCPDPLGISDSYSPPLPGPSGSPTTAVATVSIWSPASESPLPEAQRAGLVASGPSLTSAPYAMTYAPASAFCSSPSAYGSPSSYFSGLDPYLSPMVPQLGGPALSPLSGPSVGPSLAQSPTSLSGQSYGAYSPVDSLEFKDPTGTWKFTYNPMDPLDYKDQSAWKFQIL

| Sequence | binding signal (FEV) | binding signal (ETV5) | binding signal (HSF1) | binding signal (SPIC) | binding signal (ELF4) | binding signal (ELK4) | binding signal (ETV2) | binding signal (ELF3) | binding signal (CRX) | binding signal (ETV1) |
| --- | --- | --- | --- | --- | --- | --- | --- | --- | --- | --- |
| ATTTAC | 1.3 fold enrichment (6-mer frequency, TF over GST control) | 1.33 fold enrichment (6-mer frequency, TF over GST control) | 1.38 fold enrichment (6-mer frequency, TF over GST control) | 1.2 fold enrichment (6-mer frequency, TF over GST control) | 1.33 fold enrichment (6-mer frequency, TF over GST control) | 1.23 fold enrichment (6-mer frequency, TF over GST control) | 1.16 fold enrichment (6-mer frequency, TF over GST control) | 1.27 fold enrichment (6-mer frequency, TF over GST control) | 1.75 fold enrichment (6-mer frequency, TF over GST control) | 1.22 fold enrichment (6-mer frequency, TF over GST control) |
| CTATGC | 1.36 fold enrichment (6-mer frequency, TF over GST control) | 1.38 fold enrichment (6-mer frequency, TF over GST control) | 1.28 fold enrichment (6-mer frequency, TF over GST control) | 1.54 fold enrichment (6-mer frequency, TF over GST control) | 1.48 fold enrichment (6-mer frequency, TF over GST control) | 1.38 fold enrichment (6-mer frequency, TF over GST control) | 1.55 fold enrichment (6-mer frequency, TF over GST control) | 1.2 fold enrichment (6-mer frequency, TF over GST control) | 1.15 fold enrichment (6-mer frequency, TF over GST control) | 1.55 fold enrichment (6-mer frequency, TF over GST control) |
| GAACCT | 1.03 fold enrichment (6-mer frequency, TF over GST control) | 1.1 fold enrichment (6-mer frequency, TF over GST control) | 1.45 fold enrichment (6-mer frequency, TF over GST control) | 1.09 fold enrichment (6-mer frequency, TF over GST control) | 1.17 fold enrichment (6-mer frequency, TF over GST control) | 1.07 fold enrichment (6-mer frequency, TF over GST control) | 1.25 fold enrichment (6-mer frequency, TF over GST control) | 1.15 fold enrichment (6-mer frequency, TF over GST control) | 1.06 fold enrichment (6-mer frequency, TF over GST control) | 1.05 fold enrichment (6-mer frequency, TF over GST control) |
| TCCGCT | 2.51 fold enrichment (6-mer frequency, TF over GST control) | 2.37 fold enrichment (6-mer frequency, TF over GST control) | 1.51 fold enrichment (6-mer frequency, TF over GST control) | 2.63 fold enrichment (6-mer frequency, TF over GST control) | 2.13 fold enrichment (6-mer frequency, TF over GST control) | 2.01 fold enrichment (6-mer frequency, TF over GST control) | 2.27 fold enrichment (6-mer frequency, TF over GST control) | 2.15 fold enrichment (6-mer frequency, TF over GST control) | 1.84 fold enrichment (6-mer frequency, TF over GST control) | 2.44 fold enrichment (6-mer frequency, TF over GST control) |
| GCATTT | 1.57 fold enrichment (6-mer frequency, TF over GST control) | 1.38 fold enrichment (6-mer frequency, TF over GST control) | 1.15 fold enrichment (6-mer frequency, TF over GST control) | 1.37 fold enrichment (6-mer frequency, TF over GST control) | 1.4 fold enrichment (6-mer frequency, TF over GST control) | 1.27 fold enrichment (6-mer frequency, TF over GST control) | 1.25 fold enrichment (6-mer frequency, TF over GST control) | 1.33 fold enrichment (6-mer frequency, TF over GST control) | 1.16 fold enrichment (6-mer frequency, TF over GST control) | 1.37 fold enrichment (6-mer frequency, TF over GST control) |
| ATCTAA | 1.14 fold enrichment (6-mer frequency, TF over GST control) | 1.15 fold enrichment (6-mer frequency, TF over GST control) | 1.49 fold enrichment (6-mer frequency, TF over GST control) | 1.13 fold enrichment (6-mer frequency, TF over GST control) | 1.23 fold enrichment (6-mer frequency, TF over GST control) | 1.24 fold enrichment (6-mer frequency, TF over GST control) | 1.22 fold enrichment (6-mer frequency, TF over GST control) | 1.12 fold enrichment (6-mer frequency, TF over GST control) | 1.83 fold enrichment (6-mer frequency, TF over GST control) | 1.16 fold enrichment (6-mer frequency, TF over GST control) |
| CTAGGT | 1.07 fold enrichment (6-mer frequency, TF over GST control) | 1.18 fold enrichment (6-mer frequency, TF over GST control) | 1.19 fold enrichment (6-mer frequency, TF over GST control) | 1.26 fold enrichment (6-mer frequency, TF over GST control) | 1.12 fold enrichment (6-mer frequency, TF over GST control) | 1.18 fold enrichment (6-mer frequency, TF over GST control) | 1.07 fold enrichment (6-mer frequency, TF over GST control) | 1.18 fold enrichment (6-mer frequency, TF over GST control) | 1.05 fold enrichment (6-mer frequency, TF over GST control) | 1.1 fold enrichment (6-mer frequency, TF over GST control) |
